Assay results reported in PubChem BioAssay (NCATS).
Active and inactive are the calls of the source. Calls come from the whole dose curve; as a rule, active = well fitted inhibition curve with a large enough effect; inconclusive = small, poorly fitted or top-dose-only effect; inactive = flat fitted curve, though single readings scatter.

The molecules below were run against Luciferin 4-monooxygenase (Photinus pyralis) (UniProt P08659) (assay: Primary firefly luciferase (FLuc) qHTS assay for identification of artifact compounds. (AID 1845220; note: nearly all actives have a fitted effect of over 60% in size)). Conditions: purified firefly luciferase, luminescence, 5 min; series mostly up to 54.1 µM; activity change, negative = inhibition: at the top concentration.
Source text: PI: Alexander Tropsha Ph.D.
UNC Eshelman School of Pharmacy
University of North Carolina, Chapel Hill, North Carolina
Hits from high-throughput screening (HTS) of chemical libraries are often false positives due to their interference with the assay detection technology. In response to this problem, we generated the largest publicly available library of chemical liabilities and developed a free webtool to predict HTS artifacts, both of which are described herein. More specifically, we generated, curated, and integrated HTS datasets for thiol reactivity, redox activity, and luciferase (firefly and nano) activity. Using these curated datasets, we developed and validated several Quantitative Structure-Interference Relationship (QSIR) models to predict nuisance behavior. […] These models were employed for virtual profiling of the National Center for Advancing Translational Science's (NCATS) in-house library, and 256 compounds for each assay were selected for the experimental validation of nuisance behavior. The BA for these external predictions ranged from 58 to 78% for compounds within the applicability domains of the models. […] The models developed in this study, along with aggregation models previously developed by our group (SCAM Detective) were implemented in "Liability Predictor," an online tool which may be used as part of chemical library design or for triaging HTS hits. Both the models and the curated datasets are publicly available at https://liability.mml.unc.edu/.
SEQUENCE No. (e.g., 1, 2, 3, etc.); […] (e.g., Cells, Incubation, Reagent, etc.); VALUE; DESCRIPTION.
1; Reagent; 3 uL; Luciferase substrate mixture.
2; Compounds and control; 16 nL; Kalypsis pin tool (Wako USA) equipped with a 1536-well pin head.
4; Reagent; 1 uL; Luciferase enzyme.
6; Detection; Luminescence, ViewLux microplate reader.
NOTES (numbers refer to Sequence numbers above)
1. 3 uL of luciferase substrate mixture containing D-luciferin and ATP (final concentrations of 10 uM and 10 uM, respectively) in assay buffer (10 mM Mg-acetate, 0.01% Tween-20, 0.05% bovine serum albumin, 50 mM Tris acetate, pH 7.6) was dispensed into all wells of a 1536-well assay plate (solid-bottom white plate; Greiner Bio One, Monroe, NC).
2. A Wako Pin-tool (Wako Automation, Richmond, VA) was used to transfer 16 nL of compounds (consisting of 7-plates in qHTS format, final concentration range 18.3 nM to 114 uM) or control PTC124 (final concentration range 1.22 nM to 40 uM).
3. 15 min. incubation at room temperature protected from light.
4. 1 uL of luciferase enzyme (final concentration 10 nM, Photinus pyralis luciferase) or buffer was dispensed for a final assay volume of 4 uL.
5. Plates were centrifuged (121xg, 15 seconds) and incubated for 5 minutes.
6. Samples were read for luminescence on a ViewLux CCD imager (PerkinElmer). Data were normalized to no-enzyme (0% activity) and no-inhibitor (DMSO; 100%) controls and the resulting percent inhibition data were fitted to a 4-parameter Hill equation using NCATS in-house software.
Potency is the fitted concentration of half-maximal effect.

SMILES	outcome	activity change, negative = inhibition	Potency
NC(=Nc1ccc(CCNCc2cccc(Cl)c2)cc1)c1cccs1	inactive		
O=C(Nc1ncc(SCCN2CCCC2)s1)C1(c2ccc(S(=O)(=O)C3CC3)cc2)CC1C1CCCCC1 (stereo not given)		2.17% (inactive)	
CC1(CO)CCCC2(C)C1C(OC(=O)c1ccccc1)C=C1C(=O)OCC12O (stereo not given)	inactive		
COc1cc(N2CCN(C)CC2)ccc1Nc1nccc(-c2cn(C)c3cnccc23)n1		3.08% (inactive)	
COc1ccc(-c2c(C)c(C(=O)NN3CCCCC3)nn2-c2ccc(Cl)cc2Cl)cc1	inactive		
CC[C@@H](C)[C@H]1C(=O)O[C@H](C(C)C)C(=O)N(C)[C@@H](C(C)C)C(=O)O[C@H](C(C)C)C(=O)N(C)[C@@H](C(C)C)C(=O)O[C@H](CC(C)C)C(=O)N1C		3.24% [at 25.7 µM] (inactive)	
C[C@@H]1CCNC(=O)c2cc3ccc(C(=O)Nc4nc5ccccc5n4CCCN(C)C)cc3n21		1.55% (inactive)	
C[C@@H](O[C@H]1OCCN(Cc2n[nH]nc2CN(C)C)[C@H]1c1ccc(F)cc1)c1cc(C(F)(F)F)cc(C(F)(F)F)c1	inactive		
C=C1[C@@H](C2=CC(=O)OC2)CC[C@@]2(O)[C@@H]1CC1[C@H]2CC[C@@H]2C[C@@H](O[C@H]3O[C@@H](C)[C@@H](O[C@@H]4O[C@H](CO[C@@H]5O[C@H](CO)[C@@H](O)[C@H](O)[C@H]5O)[C@@H](O)[C@H](O)[C@H]4O)[C@H](OC)[C@H]3O)CC[C@]12C (stereo not given in full)		0.528% [at 11.6 µM] (inactive)	
C=C1C(=O)O[C@@H]2C[C@@H](C)[C@]34C[C@]5(C(=O)O[C@H]6CC(C)=C([C@H](C)CCCO)[C@H](OC(=O)C(C)CC)[C@H]65)[C@@H](C(C)=C3C[C@@H]12)[C@H]4OC(C)=O (stereo not given in full)		-8.76% [at 25.7 µM] (inactive)	
O=C(C1=CCN2c3c(cccc31)OC[C@H]2CN1CCOCC1)c1cccc2ccccc12	inactive		
Cc1ccc(CCCO)c(NCc2ccc3nc(NCCCN4CCOCC4)n(Cc4nc(C)ccc4O)c3c2)c1	inactive		
COc1ccc(-c2nc(-c3cc(C(F)(F)F)cc(C(F)(F)F)c3)n(Cc3ccc(C(N)=O)cc3)c2-c2ccc(OC)cc2)cc1		-0.822% (inactive)	
CCOc1cc(CNC2CCCC2)cc(Cl)c1OCc1ccc(Cl)cc1	inactive		
CCOc1ccc(-c2nc(-c3cccc4c3CCC4NCCO)no2)cc1OCC (stereo not given)		3.74% (inactive)	
O=C(O)c1ccc(O)c2ncc(N3CCCN(CCc4cccc5ccccc45)CC3)cc12	inactive		
C[C@H](NC(=O)C(C)(C)Oc1ccc(C(F)(F)F)cn1)[C@@H](Cc1ccc(Cl)cc1)c1cccc(C#N)c1	inactive		
C=C1C(=O)O[C@@H]2C[C@@]3(C)CCC[C@H](C)C3=C[C@H]12		-0.984% (inactive)	
CCCCc1nc(C)c(CC(=S)N(C)C)c(=O)n1Cc1ccc(-c2ccccc2-c2nn[nH]n2)cc1	inactive		
COc1ccc(Cl)cc1[C@@]1(F)C(=O)Nc2cc(C(F)(F)F)ccc21		1.5% (inactive)	

SMILES	outcome	activity change, negative = inhibition	Potency
COC(=O)/C=C/C(=O)N(O)CCCCNCc1ccc(COC(=O)Nc2cccc3ccccc23)cc1		3.2% (inactive)	
Oc1ccc(Nc2nc(-c3ccc(Cl)cc3)cs2)cc1			4.78 µM (active)
C=CC(=O)Nc1cccc(Nc2nc(Nc3ccc(Oc4ccnc(C(=O)NC)c4)cc3)ncc2F)c1		2.36% (inactive)	
CC1CCC2C(C)(C)C(O)CCC2(C)C12Cc1c(O)cc3c(c1O2)CN(C(CCCN=C(N)N)C(=O)O)C3=O (stereo not given)		-5.39% [at 25.7 µM] (inactive)	
C=C1C(=O)O[C@H]2[C@H]1[C@@H](OC(=O)/C(C)=C\C)C[C@]1(C)O[C@@H]1[C@H]1O[C@H]1C(=C)[C@H]2O		2.61% (inactive)	
N#C[C@@H]1C[C@@H]2C[C@@H]2N1C(=O)[C@@H](N)C12CC3CC(CC(O)(C3)C1)C2	inactive		
CCOC(=O)CCC(=O)O[C@H]1[C@H](O[C@@H]2[C@@H](C)[C@H](O[C@H]3C[C@@](C)(OC)[C@@H](O)[C@H](C)O3)[C@@H](C)C(=O)O[C@H](CC)[C@@](C)(O)[C@H](O)[C@@H](C)C(=O)[C@H](C)CC2(C)O)O[C@H](C)C[C@@H]1N(C)C (stereo not given in full)	inactive		
CCOC(=O)c1cccc(CNc2ccc(N(C)C(=O)Nc3ccccc3)cc2)c1		-4.81% (inactive)	
CC(=O)N[C@@H](CC(=O)O)C(=O)N[C@@H](CCC(=O)O)C(=O)N[C@H](C(=O)N[C@@H](CC(=O)O)C(=O)Nc1ccc2c(C)cc(=O)oc2c1)C(C)C		-18.8% (inactive)	
COc1ccc2c(c1)CN(C(=O)CCN1CCC(Cc3ccccc3)CC1)CCS2		-0.0949% [at 25.7 µM] (inactive)	
CCOP(=O)(Cc1ccc(C(=O)Nc2ccc(Br)cc2C#N)cc1)OCC		-6.54% [at 25.7 µM] (inactive)	
C=C(C)[C@@H]1CC[C@]2(C(=O)O)CC[C@]3(C)C(CCC4[C@@]5(C)C[C@@H](O)[C@H](O)C(C)(C)C5CC[C@]43C)C12 (stereo not given in full)		4.1% [at 25.7 µM] (inactive)	
CC[C@H]1OC(=O)[C@H](C)[C@@H](O[C@H]2C[C@@](C)(OC)[C@@H](O)[C@H](C)O2)[C@H](C)[C@@H](O[C@@H]2O[C@H](C)C[C@H](N(C)C)[C@H]2O)[C@](C)(O)C[C@@H](C)/C(=N/OCOCCOC)[C@H](C)[C@@H](O)[C@]1(C)O		4% (inactive)	
Nc1ncnc2c1ncn2[C@@H]1O[C@H](CO)C[C@H]1O		-11% (inactive)	
COc1cc(O)c(C(=O)CCc2ccc(O)cc2)c(O[C@@H]2O[C@H](CO)[C@@H](O)[C@H](O)[C@H]2O)c1		-0.39% [at 25.7 µM] (inactive)	
CCCCOc1ccc(-c2cncc(C(=O)NCc3cccnc3N3CCOCC3)c2)cc1Cl		-16.7% (inactive)	
CCC(C)n1cc(C)c2c(C(=O)NCc3c(C)cc(C)[nH]c3=O)cc(-c3ccc(N4CCNCC4)nc3)cc21 (stereo not given)	inactive		
CC(=O)N1CCN([C@H]2CCN(C(=O)N(C)[C@H](C)c3cc(C(F)(F)F)cc(C(F)(F)F)c3)[C@@H](c3ccc(F)cc3C)C2)CC1	inactive		
CC1CCN(c2cc(NC(=O)c3ccccc3)ncn2)CC1		-22.4% (inactive)	
CNc1cc(OC)c(C(=O)N[C@@H]2CCN(Cc3ccccc3)[C@@H]2C)cc1Cl		-14.8% (inactive)	
